For 40 compounds, growth results are on record in PubChem BioAssay (NCI).

The structures appear in SMILES notation. About 83,000 compounds went through this panel and 20% of them were active in at least one assay; those are over-represented in the sample as a whole.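 Assay: single dose, 48 h. Readout: percent growth (0 = no net growth; negative = cell death). Active: <10.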 The source made the active and inactive calls.

This test relates to NCI-H23 lung. Kind of test: NCI-60 one-dose screen, 48 h (100 = growth as untreated, 0 = no growth, -100 = all killed). The settings on record: 10 µM unless noted. As to the method:
Growth inhibition of the NCI-H23 human Non-Small Cell Lung tumor cell line is measured as a screen for anti-cancer activity. Cells are grown in 96 well plates and exposed to the test compound for 48 hours. Compounds are tested at a single concentration, which is 10^-5 M for most compounds. The reported endpoint is percent growth (GI% or GIPRCNT), where numbers from 0 - 100% represent growth inhibition, and numbers from -100% - 0 represent cell death. For example, a value of 40 represents 60% growth inhibition. A value of 0 means no net growth occurred over the course of the experiment. A value of -40 indicates 40% of cells at the beginning of the experiment died by the end of the experiment. A value of -100 means all cells are dead at the end of the experiment.
NCI-60 Human Tumor Cell Lines Screen was performed using the standard one-dose NCI protocol, which is described in more detail at https://dtp.cancer.gov/discovery_development/nci-60/default.htm.
Compounds with GIPRCNT values below 10 were considered active. Activity score was based on GIPRCNT using the following formula: […]
Score is 0 for GIPRCNT values of 100 or above, 50 for GIPRCNT values of 0, and 100 for GIPRCNT values of -100.
For `CN1CCN(c2c(F)cc(NC3=C(Cl)C(=O)c4ncccc4C3=O)cc2F)CC1`, the growth was 82.8% (inactive).

In the case of `COc1cc(C2NC(c3cc(OC)c(OC)c(OC)c3)C(C#N)(C#N)C2(C#N)C#N)cc(OC)c1OC` (stereo not given), the growth is 101% (inactive).

For the compound `CC(C)(C)CC(C)(C)Nc1c(-c2ccc3c(c2)OCO3)nc2cnccn12`, the growth is 97.7% (inactive).

Consider `COc1cc(C2CC(c3cccc(Nc4ccncc4)c3)=NN2c2ccccc2)cc(OC)c1OC` (stereo not given), for which the growth is 90% (inactive).

As to `Nc1c(C(=O)Nc2cccc3ccncc23)sc2nc3c(cc12)C(=O)CCC3`, the growth was 58.1% (inactive).

`CN(C)c1ccc(-c2c(C#N)c(N)n3nc(N)c(C#N)c3c2C#N)cc1`: the growth was 96.9% (inactive).

As to `Cc1cc(Nc2cccc(C(F)(F)F)c2)n2c(nc3ccccc32)c1C#N`, the growth is 25.1% (inactive).

Regarding `O=C(Nc1ccc2cc3ccc(NC(=O)N4CCCCCC4)cc3nc2c1)N1CCCCCC1`, the growth was -39% (active).

With `Clc1ccc(N2N=C(c3cccc(Nc4ccncc4)c3)CC2c2ccc3c(c2)OCO3)cc1` (stereo not given), the growth was 83.6% (inactive).

Take `N#CSCC1CC(O)(c2ccccc2)C(c2ccccc2)C(c2ccc(F)cc2)O1` (stereo not given): the growth was 7.22% (active).

On to `COc1cc(C2CC(c3cccc(Nc4ccncc4)c3)=NN2c2cc(Cl)cc(Cl)c2)cc(OC)c1OC` (stereo not given), for which the growth is 77.8% (inactive).

In the case of `CC(=O)[C@@H]1CC[C@]2(C(=O)n3ccnc3)CC[C@]3(C)[C@H](CC[C@@H]4[C@@]5(C)Cc6c([nH]c7ccccc67)C(C)(C)[C@@H]5CC[C@]43C)[C@@H]12`, the growth was 87.8% (inactive).

Regarding `CC(C)(C)CC(C)(C)Nc1c(-c2ccc(C(F)(F)F)cc2)nc2cnccn12`, the growth was 82.4% (inactive).

Consider `CN1CCN(c2cnc(C(=O)Nc3cc(F)cc4cccnc34)cn2)CC1`, for which the growth was 39.6% (inactive).

On to `O=C(CSc1nc2sc3c(c2c(=O)n1Cc1ccccc1)CCCC3)N1CCN(c2ccccc2)CC1`, for which the growth was 90.9% (inactive).

As for `COc1cc(OC)c(/C=C/C(=O)c2ccc(Nc3ncnc4ccccc34)cc2)c(OC)c1`, the growth was 17% (inactive).

For the compound `O=S(=O)(NCCCNc1nccc(-c2c(-c3ccc(F)c(O)c3)nc3sccn23)n1)c1ccc(F)cc1`, the growth was 2.45% (active).

On to `O=c1[nH]nc(-c2ccc(Br)cc2)cc1Cc1ccc(O)cc1`, for which the growth is 98.5% (inactive).

On to `COc1ccc(CNCCN2C(=O)c3ccc4c5c(ccc(c35)C2=O)C(=O)N(CCNCc2ccc(OC)cc2)C4=O)cc1`, for which the growth was -52.5% (active).

With `COc1ccc(-c2nc(SC(C)C)nc(NNC(N)=O)c2C#N)cc1`, the growth is 97.8% (inactive).

For `CCN1C(=O)/C(=c2\sc3n(c2=O)NC2C(N=3)N(CC)C(=O)N2CC)c2ccccc21` (stereo not given), the growth is 38.5% (inactive).

As to `COc1cc2nnn3c4ncccc4c(N=O)c3c2cc1OC`, the growth was 112% (inactive).

Regarding `CC(C)(C)OC(=O)N1C/C(=C\c2ccoc2)C(=O)/C(=C/c2ccoc2)C1`, the growth is 99.1% (inactive).

With `COc1cccc2cc(-c3cc4ccccc4[nH]3)/c(=N/C(=S)Nc3ccc(C)cc3)oc12`, the growth is 67.9% (inactive).

For the compound `COc1ccncc1C#Cc1cncc(C(=O)Nc2ccc(CN3CCN(C)CC3)c(C(F)(F)F)c2)c1`, the growth is 28% (inactive).

Consider `O=C(/C=C\c1ccc(OCCCCCC[P+](c2ccccc2)(c2ccccc2)c2ccccc2)cc1)c1ccc2c(c1)OCCO2`, for which the growth was 3.95% (active).

In the case of `CCOC(=O)Oc1c(OC)cc(C(=O)O[C@@H]2C[C@@H]3CN4CCc5c([nH]c6cc(OC)ccc56)[C@H]4C[C@@H]3[C@H](C(=O)OC)[C@H]2OC)cc1OC`, the growth is 74.9% (inactive).

Consider `CCCCCCCCOC(=O)c1ccc(O)c(OC)c1`, for which the growth was 92.5% (inactive).

Consider `COc1ccc(NS(=O)(=O)c2ccc(C)cc2)c([N+](=O)[O-])c1`, for which the growth was 96.6% (inactive).

In the case of `O=S(=O)(O)c1cc(O)c2c(N=Nc3ccc(Nc4ccccc4)c4c(S(=O)(=O)O)cccc34)cc(S(=O)(=O)O)cc2c1`, the growth is 100% (inactive).

Regarding `CC(=O)Nc1ccc(S(=O)(=O)NC2CCCCC2)cc1`, the growth is 99.9% (inactive).

Consider `O=S(=O)(c1ccccc1)N1CCCc2ccccc21`, for which the growth is 102% (inactive).

Take `CC(C)NC(=O)N1C(=O)CCC1NNC(=O)c1ccc([N+](=O)[O-])cc1` (stereo not given): the growth is 89.8% (inactive).

Turning to `Brc1ccc(C2CC(c3cccc(Nc4ccncc4)c3)=NN2c2ccccc2)cc1` (stereo not given), the growth is 85.6% (inactive).

Turning to `COc1ccc(-c2nc(SC)nc(N3CCOCC3)c2C#N)cc1`, the growth was 98.6% (inactive).

Take `CC[C@H](C)[C@@H]1NC(=O)[C@H](Cc2ccc(O)cc2)N(C)C(=O)[C@H](Cc2ccccc2)NC(=O)CN(C)C(=O)[C@@H]2CCCN2C(=O)[C@@H](Cc2ccccc2)N(C)C(=O)[C@H](CC(C)C)NC1=O`: the growth is -15.1% (active).

For the compound `CNC(=O)NCC1OC(n2cnc3c(NC(=O)Nc4ccccc4)ncnc32)C(O[Si](C)(C)C(C)(C)C)C1O[Si](C)(C)C(C)(C)C` (stereo not given), the growth was 36.3% (inactive).

`COc1ccc(-n2cc(-c3cc(OC)c(OC)c(OC)c3)n(C(C)=O)c2=O)cc1`: the growth was 95% (inactive).

With `O=C1c2ccccc2-c2c1c1c(NCCCO)nc3ccccc3c1n2Cc1ccccc1`, the growth was 35.1% (inactive).

For the compound `Cc1cccc(C)c1-c1cc(Cc2ccc(Cl)cc2)c(=O)[nH]n1`, the growth was 84.9% (inactive).
